tim23-1 inh: growth inhibitors of tim23-1 mutant yeast, primary screen, luminescence, uHTS | hit rate 1.3% among 330,000 | S. cerevisiae tim23-1 growth, BacTiter-Glo luminescence, 24 h | inhibition, % at 20 µM;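 active = growth inhibition of the mutant yeast at or above 50%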;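 also: temperature-sensitive mutant grown at 25 °C; plate controls were DMSO-treated mutant yeast for no effect and medium wells lacking yeast for full effect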
tim10-1 inh: growth inhibitors of tim10-1 mutant yeast, primary screen, luminescence, uHTS; S. cerevisiae tim10-1 ts strain growth, BacTiter-Glo, 24 h; inhibition, % at 20 µM; hit rate 2.2% among 330,000; AID 463190, 2010;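 active = inhibition of at least 40%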;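 also: mutant grown at 25 °C; 0% = DMSO wells with yeast and 100% = wells holding no yeast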
SKKanGAS inh: S. pyogenes SKKanGAS growth inhibitors in kanamycin, primary screen, streptokinase expression inhibitor project, SKKanGAS strain, BacTiter-Glo luminescence | hit rate 1.3% among 300,000 | AID 1662, 2009 | 6 h | inhibition, % at 7.5 µM;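 active = mean replicate score, as percent of positive control median, at least 50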;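 also: strain carries kanamycin resistance gene driven by streptokinase promoter and grows in 40 µg/ml kanamycin; loss of luminescence reflects streptokinase promoter inhibition or plain growth inhibition; 0% = median of DMSO wells and 100% = positive control at its reference dose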
PfHsp90 yeast 2: growth inhibition of PfHsp90-expressing yeast, primary screen, antimalarial PfHsp90 inhibitor project, S. cerevisiae, BacTiter-Glo luminescence, single point, set 2; hit rate 0.32% among 310,000; inhibition, % at 9.4 µM; AID 504621, 2011; BacTiter-Glo ATP, 48 h; yeast lacking PDR1 and PDR3 efflux regulators;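 active = every replicate shows inhibition above about 80%, whatever the replicate mean, limit read from the data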;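 also: 0% = DMSO neutral controls and 100% = 20 µM radicicol positive controls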
NALP3 yeast inh: NALP3 inflammasome inhibitors in reconstituted yeast, primary screen, luminescence, uHTS. hit rate 0.39% among 330,000. AID 2825, 2010. Yeast reconstituted NLRP3/ASC/caspase-1, beta-gal luminescence, 24 h. inhibition, % at 10 µM;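 active = inhibition of 50% or more; inactive = inhibition below 50%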;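 also: plate controls were induced DMSO wells for no effect and uninduced yeast grown without galactose for full effect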
TIM10 inh: growth inhibitors of isogenic TIM10 control yeast, primary screen, counter-screen for tim10-1 yeast inhibitor project, luminescence, uHTS; S. cerevisiae TIM10 strain growth, BacTiter-Glo luminescence, 24 h; inhibition, % at 10 µM; hit rate 1.4% among 330,000;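 active = inhibition of 40% or more at the single tested concentration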;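 also: wild-type TIM10 isogenic control strain grown at permissive 25 °C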
tim10-1 conf: growth inhibitors of tim10-1 mutant yeast, confirmation, single concentration, luminescence, S. cerevisiae | shares compounds with tim10-1 inh | hit rate 56% among 7,400 | inhibition, % at 20 µM | S. cerevisiae tim10-1 ts strain growth, BacTiter-Glo, 24 h;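 active = inhibition of yeast growth at or above a set limit in either of two repeat tests at 20 µM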;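 also: tim10-1 mutant grown at permissive 25 °C to find synthetic lethal compounds; 0% = DMSO yeast wells and 100% = medium wells without yeast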
The depositor's hits bear a star; . = no result shown. Only some compounds are listed: those with a hit (about 4.6% of all), similar ones and a draw of the others.

SMILES | tim23-1 inh | tim10-1 inh | SKKanGAS inh | PfHsp90 yeast 2 | NALP3 yeast inh | TIM10 inh | tim10-1 conf
Cc1ccsc1/C=N/NC(=O)c1nnn(-c2nonc2N)c1CSc1ccccc1 | -4 | -1 | -8 | -4 | 9 | -2 | .
CN1CCN(c2ccc(NC(=O)c3ccc(Br)o3)cc2)CC1 | 8 | -6 | 1 | 7 | 5 | -5 | .
CC(=O)Nc1ccc(Nc2nc(-c3ccccc3)nc3ccccc23)cc1 | 23 | 48* | -2 | -9 | 15 | 35 | 34*
COc1ccc(N2CCN(C(=O)CCCN3C(=O)c4cccc5cccc(c45)C3=O)CC2)cc1 | 46 | 49* | -14 | . | 20 | 34 | 19
Cc1c(C(=O)N2CCN(C3CCS(=O)(=O)C3)CC2)oc2c(F)cccc12 (configuration not stated) | 13 | 4 | . | 47 | 16 | -2 | .
CC1C2CC(C(CN(C)C)/C2=N/O)C1(C)C (configuration not stated) | 16 | 44* | -8 | 13 | 0 | -5 | 9
CC1CC(C)CN(C(=O)COC(=O)COc2ccccc2C#N)C1 (configuration not stated) | -1 | -4 | . | 36 | 5 | -5 | .
Cc1ccc(C(=O)N2CCCC(c3ccc(Cl)cc3)=N2)cc1 | 29 | 31 | 1 | -18 | 23 | 4 | .
Cc1ccc(C)c(NC(=O)c2nc(-c3ccccc3)n(-c3ccccc3)n2)c1 | 43 | 43* | 1 | 3 | 1 | 29 | 28
Brc1ccc(-c2nnc(-c3cccnc3)c3conc23)cc1 | 44 | 51* | 6 | . | 31 | 18 | 15
CC(=O)c1ccc(OCc2cc(C(=O)N3CCC(c4ccncc4)CC3)no2)cc1 | 1 | 44* | -4 | 8 | 17 | 5 | -39
CCCCNC(=S)NNC(=O)c1cc(-c2cccnc2)nc2ccccc12 | 24 | 25 | -2 | -25 | 16 | 22 | .
CC(C)Oc1ccc(Cl)cc1Nc1nc(NCCO)nc(N2CCCC2)n1 | 40 | 41* | 10 | -30 | 22 | 14 | 8
N#CCCN(C(=O)COC(=O)CCc1nc2ccccc2c(=O)[nH]1)c1ccccc1F | -13 | 0 | . | 15 | 7 | 6 | .
O=C(COC(=O)C1CC(O)CN1S(=O)(=O)c1ccccc1[N+](=O)[O-])c1ccc[nH]1 (configuration not stated) | -9 | -7 | . | -2 | 12 | -3 | .
CCn1c2ccccc2c2cc(/C=C(/C#N)C(N)=S)ccc21 | . | . | . | -34 | . | . | .
Cc1ccc(C(=O)N2CCN(c3ccc(C(F)(F)F)cn3)CC2)c(C)c1 | 49 | 44* | -9 | 1 | 9 | 20 | 30
Fc1ccc(-c2nnsc2Sc2ccccn2)cc1 | 5 | -3 | 11 | -2 | 14 | -21 | .
COc1cccc(-c2nnc3sc(C4CCCCC4)nn23)c1 | 40 | 25 | 8 | -7 | -15 | 1 | .
Cc1nn2c(N3CCN(C(=O)c4ccco4)CC3)cc(C(C)(C)C)nc2c1-c1ccccc1 | 44 | 50* | 62* | . | 26 | 22 | 26
CSc1ccccc1OCc1cc(C(=O)N2CCC(Oc3cccnc3)CC2)no1 | 39 | 43* | -15 | . | 17 | 40 | 37*
N#CCCn1c(SCC(=O)Nc2ccc(N3CCOCC3)cc2)nc2ccccc21 | 20 | 14 | -16 | 14 | 15 | 3 | .
COc1ccc(/C=C2/N=C(c3cccs3)OC2=O)cc1OC(C)C | 39 | 42* | -8 | 9 | 18 | 33 | 30*
Cc1ccc(-c2nc3cccnc3s2)cc1NS(C)(=O)=O | 13 | 44* | -1 | 1 | 7 | 2 | -7
Cc1ccccc1OCC(=O)NNC(=O)c1cc(S(=O)(=O)N2CCOCC2)ccc1N1CCCC1 | -16 | -19 | 18 | 12 | 4 | -3 | .
SMILES | tim23-1 inh | tim10-1 inh | SKKanGAS inh | PfHsp90 yeast 2 | NALP3 yeast inh | TIM10 inh | tim10-1 conf
CCOc1ccc(NC(=O)c2cccc3c2C(=O)N(Cc2cccnc2)C3)cc1 | 25 | 42* | 13 | -17 | 25 | 34 | 35*
CC(C)CN(C(=O)COC(=O)C(C)N1C(=O)c2ccccc2C1=O)c1c(N)n(Cc2ccccc2)c(=O)[nH]c1=O (configuration not stated) | 0 | -7 | 0 | -31 | 13 | -2 | .
O=C(Nc1ccc(C(=O)N2CCN(c3ccccn3)CC2)cc1)c1ccc(Br)o1 | 36 | 46* | 10 | -8 | 22 | 29 | 24
Cn1cc(C(=O)C(=O)N2CCCCC2)c2ccccc21 | . | . | . | 18 | . | . | .
CCCCn1c(N)c(N(Cc2ccccc2OC)C(=O)c2cc(=O)[nH]c3ccccc23)c(=O)[nH]c1=O | -4 | 20 | -10 | . | 18 | -6 | .
COc1ccc(C(C(=O)NC2CCCC2)N(C(=O)c2ccoc2C)c2ccc(C)c(C)c2)cc1 (configuration not stated) | 24 | 41* | -16 | 25 | -11 | 35 | 17
Cc1nnc(-c2ccc(Cl)cc2)nc1NCCN(C)C | -6 | 5 | -9 | 45 | -3 | 2 | .
CCCc1sc(N)nc1-c1ccc(Cl)cc1 | 13 | 43* | -6 | -33 | -5 | 18 | 20
CCc1ccc2oc(-c3ccc(OC)cc3)cc(=Nc3cccc(C(=O)O)c3)c2c1 | 21 | 16 | 8 | 17 | 40 | 15 | .
COc1ccc(/C=N/NC(=O)C(O)(c2ccccc2)c2ccccc2)cc1OC | -1 | 6 | 9 | 1 | -4 | 1 | .
O=C(CC(c1ccccc1)c1ccco1)Nc1nccs1 (configuration not stated) | 30 | 32 | 7 | -5 | -54 | 18 | .
O=C(c1cc(Br)c[nH]1)N1CCSCC1 | 25 | 23 | -1 | 12 | 14 | 6 | .
S=C(Nc1ccc(Nc2ccccc2)cc1)NC1CCCCCC1 | 6 | 43* | 17 | -11 | 16 | 28 | 38*
C[C@H](NCc1c[nH]c2ccccc12)c1ccccc1 | 4 | 0 | -3 | 11 | 18 | 5 | .
O=C(c1ccc(COc2ccccc2Br)cc1)N1CCCCCC1 | 39 | 41* | 8 | -32 | 18 | 28 | 27
